Screening results: PubChem, The Scripps Research Institute Molecular Screening Center
Only some compounds are listed: those with a hit (about 2.3% of all), similar ones and a draw of the others.
M1 PAM – potentiates human M1 receptor response to acetylcholine | CHO-K1 hM1, Fluo-8 calcium fluorescence, ACh EC20; 0% = ACh EC20, 100% = maximal ACh | activation, % at 3 µM | 360,000 compounds, 0.088% hits | AID 588819; in the data active = activation above about 19%, passing the limit was not always enough
Target sequence (P11229 whole entry, looked up): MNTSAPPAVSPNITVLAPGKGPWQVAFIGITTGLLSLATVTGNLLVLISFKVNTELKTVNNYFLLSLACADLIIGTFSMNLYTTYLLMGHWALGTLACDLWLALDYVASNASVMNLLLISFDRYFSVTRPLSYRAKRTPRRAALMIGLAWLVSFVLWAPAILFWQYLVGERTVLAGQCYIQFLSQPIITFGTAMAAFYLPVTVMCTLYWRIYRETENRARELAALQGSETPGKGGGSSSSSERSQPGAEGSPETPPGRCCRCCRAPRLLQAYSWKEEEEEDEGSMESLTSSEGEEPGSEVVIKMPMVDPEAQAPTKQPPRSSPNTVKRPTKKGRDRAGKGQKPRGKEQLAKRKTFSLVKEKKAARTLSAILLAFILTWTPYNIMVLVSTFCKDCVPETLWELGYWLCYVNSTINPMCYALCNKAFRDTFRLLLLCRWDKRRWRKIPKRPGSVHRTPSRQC
CHRM1 antagonist – blocks human M1 muscarinic receptor; P11229; CHO-K1 hM1, Fluo-8 calcium fluorescence, ACh EC80 antagonist; inhibition, % at 3 µM; 360,000 compounds, 1.3% hits;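 active = percent inhibition above its own plate's cutoff, namely the mean of that plate's compound wells plus 3 SD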;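 note: peak over basal fluorescence ratio during 140 s after agonist addition; 0% = ACh EC80 plus DMSO and 100% = DMSO alone without agonist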
M1 PAM parental – M1 PAM counterscreen hit in parental CHO-K1 cells; ATP EC20, Fluo-8 calcium fluorescence; 0% at ATP EC20, 100% at ATP max; activation, % at 3 µM; 360,000 compounds, 0.02% hits; AID 602247;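 active = activation above the run cutoff, the mean activation of all test compounds plus 3 SD, cut at about 40% in these data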;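 note: peak over basal fluorescence ratio in a 140 s read after ATP addition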
CHO-K1 Ca antag – M1 antagonist counterscreen hit in parental CHO-K1 cells | ATP-induced calcium, Fluo-8 fluorescence | inhibition, % at 3 µM | 360,000 compounds, 0.6% hits;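 active = inhibition above a per-plate cutoff, the plate's mean sample inhibition plus 3 SD, cut at about 24% in these data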;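 note: 0% = DMSO plus EC80 ATP and 100% = DMSO alone without ATP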
M1 ag – agonists of human M1 muscarinic receptor; P11229; CHO-K1 hM1, Fluo-8 calcium fluorescence, agonist mode; 0% DMSO, 100% acetylcholine EC100; activation, % at 3 µM; 360,000 compounds, 0.33% hits;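 active = activation above the run's mean compound activation plus 3 SD, cut at about 16% in these data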;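 note: peak over basal fluorescence ratio within a 140 s kinetic read after compound addition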
CHO-K1 Ca ag – M1 agonist counterscreen hit in parental CHO-K1 cells; Fluo-8 calcium fluorescence; scaled to maximal ATP response, vehicle zero; activation, % at 3 µM; 360,000 compounds, 0.48% hits; AID 602248; in the data active = activation above about 15%;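 note: untransfected CHO-K1 host cells lacking M1 receptor as counterscreen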
Starred values were filed as active, the others as inactive; + = active, no number.

SMILES	M1 PAM	CHRM1 antagonist	M1 PAM parental	CHO-K1 Ca antag	M1 ag	CHO-K1 Ca ag
CC(Cc1ccccc1)N1C(=O)c2cccc([N+](=O)[O-])c2C1=O (configuration not stated)	3	-10	-6	-10	-8	0
CC(CCN1C(Nc2ccccc2)=NC[C@@H]1Cc1ccccc1)c1ccccc1 (some centres not stated)	-27	37*	-13	11	-14	1
Cc1noc(C)c1S(=O)(=O)N(C)C[C@H]1Oc2ccc(NC(=O)CCC(F)(F)F)cc2C(=O)N([C@H](C)CO)C[C@@H]1C	6	-8	-21	14	-10	0
O=C(Nc1cccnc1)c1ccc2nc(-c3ccccc3)c(-c3ccccc3)nc2c1	2	19	-2	12	-3	17*
O=C(c1ccc2c(c1)OCO2)C1CCCN(Cc2ccc3cccc(F)c3n2)C1 (configuration not stated)	-28	21	-7	-4	-11	1
Cc1ccc(Nc2nc(NCc3ccccc3)nc3ccsc23)c(C)c1	-24	55*	-11	18	16	2
COc1ccc(CN2CCC(Oc3ccc(C(=O)N4CCCC4)cc3)CC2)c(F)c1	-23	61*	3	-8	-6	1
COc1cc(C(=O)Nc2ccc(-n3cnnn3)c(C)c2)cc(OC)c1OC	3	-3	-7	24*	3	1
COc1ccc(Nc2ccnc3ccccc23)cc1	0	-9	10	-9	25*	0
Cc1ccc(S(=O)(=O)N2C[C@H]3C(=O)C[C@@H](c4ccc(Cl)cc4)N(S(=O)(=O)c4ccc(C)cc4)[C@H]3C[C@H]2c2cccc3ccccc23)cc1	17	-40	-6	30*	0	0
CC1(C#CC[N+]2(C)CCCCC2)CCC2C(O1)c1ccccc1OC2(C)C (configuration not stated)	-5	82*	17	-20	103*	0
O=C(Nc1ccccn1)c1ccc(CN(c2ccccc2)S(=O)(=O)c2ccccc2)cc1	1	1	3	0	-12	1
O=C(CSc1nnc(NC(=O)C2CC2)s1)Nc1ccccc1Cl	10	-14	-2	-9	-3	0
C[C@H](NC(=O)[C@@H]1CSC2c3ccccc3C(=O)N21)C(=O)NC1CCCCC1 (some centres not stated)	7	-8	10	-6	-2	0
COc1ccc(C(=O)/C=C2/C(=O)Nc3ccccc32)cc1OC	24	33*	2	-8	18*	2
COc1ccc(-c2csc(N(CCCN(C)C)C(=O)c3cccs3)n2)cc1	-7	30*	19	3	5	8
Cc1ccc(N2C(=O)C3N=NN(CC(=O)N4N=C(c5ccccc5)CC4c4ccccc4)C3C2=O)cc1 (configuration not stated)	0	5	-20	24*	-4	-1
CCOC(=O)c1ccc2c(c1)n(CC)c(/C=C/N(C)c1ccccc1)[n+]2CC	-13	19	11	-10	-9	1
CCOC(=O)Cc1ccc(Nc2nc(NCCOC)nc3ccsc23)cc1	-30	42*	-11	-2	-5	5
Cc1ccc(S(=O)(=O)CC2CSc3nnc(C)c(=O)n32)cc1 (configuration not stated)	11	-24	20	-17	-3	1
Cc1ccc(Cl)cc1NC(=O)c1cc(S(=O)(=O)N2CCOCC2)cn1C	7	-2	-7	10	-1	0
NC(=O)c1ccc(NC(=O)c2ccc3c(c2)CCN3S(=O)(=O)c2ccccc2)cc1	11	-2	-24	26*	-5	2
Cc1ccc(S(=O)(=O)N2[C@@H](c3ccccc3F)C(C(=O)O)=CC[C@H]2c2ccc3c(c2)OCO3)cc1	4	-2	5	-1	-4	1
COc1ccccc1N1CCN(/N=C\c2sccc2C)CC1	4	5	11	3	-3	20*
Nc1nonc1-n1nnc(C(=O)N/N=C/c2ccc(F)cc2)c1-c1ccc2c(c1)OCO2	4	-8	4	-19	2	1
SMILES	M1 PAM	CHRM1 antagonist	M1 PAM parental	CHO-K1 Ca antag	M1 ag	CHO-K1 Ca ag
COc1ccccc1C(CNC(=O)c1ccco1)N1CCCC1 (configuration not stated)	-30	73*	-18	-3	-8	0
CCN(CC)S(=O)(=O)c1ccc(C(=O)OCn2nnc3ccccc3c2=O)cc1	-15	+	2	8	-2	11
CN(C)[C@H]1CCN([C@H]2CS(=O)(=O)N[C@@H]2COCc2ccccc2)C1	11	-13	21	11	-10	1
CCN(CC)CCSc1nnc(Nc2ccccc2)n1-c1ccccc1	-36	96*	1	4	-14	0
CC(C)c1ccc(CNC(=O)C(=O)Nc2nccs2)cc1	-5	8	-11	16	-5	0
CCOC(=O)/C(=C/C=C1\Sc2cc(C)c(C)cc2N1CC)C(C)=O	-16	33*	-20	20	51*	22*
CO/N=C/c1ccc(Sc2ccccc2N)c([N+](=O)[O-])c1	-4	-9	7	-2	-5	0
CNC(=O)CSc1nnnn1CCCOC	0	43*	17	-11	-3	1
CC1CC(C)CN(CCCNC(=O)c2ccc3c(c2)ncn3C2CCCC2)C1 (configuration not stated)	-15	28	-1	-1	-6	0
CCOC(=O)Nc1ccc2c(COC(=O)C(NS(=O)(=O)c3ccc(Cl)cc3)C(C)O)cc(=O)oc2c1 (configuration not stated)	0	0	-19	-2	-4	0
O=C1NC(=S)N/C1=C/c1cc([N+](=O)[O-])ccc1O	7	-8	-10	-5	-1	0
COc1ccc(C(=O)NC(C(=O)NCc2ccccn2)C(C)C)cc1 (configuration not stated)	0	2	1	5	-2	0
CC(=O)c1cccc(CN2CCC(C(=O)Nc3cccc(-c4ccn[nH]4)c3)CC2)c1	4	-2	-6	0	-5	2
CO/N=C\CC(=O)Nc1ccc(Oc2ccccc2)cc1	5	-4	20	-8	-4	1
O=C(Nc1ccn(CCCN2CCN(c3ccccc3)CC2)c(=O)n1)OCc1ccccc1	-9	0	11	-8	-2	2
COc1ccc(C(CNc2ncnc3sc(C)c(C)c23)N(C)C)cc1 (configuration not stated)	-28	23*	26	-14	-12	1
CSCCC(=O)N(C)CC1CCCN(CCc2cccc(C(F)(F)F)c2)C1 (configuration not stated)	-23	37*	15	-6	-8	0
Cc1c(OC(C)C(=O)NCC(O)c2ccccc2)ccc2c3c(c(=O)oc12)CCC3 (configuration not stated)	3	-6	-2	-11	0	9
